Test results taken from PubChem BioAssay (Tox21).
“And” between values parts separate entries of the source, which are not always exact repeats. Equal entries are not always repeated. Records with an inconclusive call do not appear. The source made the active and inactive calls. Unless noted, calls follow the shape of the dose curve; as a rule, active = well fitted curve in the direction sought with a large enough effect in the repeat runs; inconclusive = weak or mixed curves; inactive = no such curve, though single readings can be large; an effect the other way counts as inactive or inconclusive.

Legend:
[1] = qHTS assay to identify small molecule antagonists of the estrogen related receptor (ERR) signaling pathway from Tox21 library - cell viability counter screen (AID 1224834); also: nearly all actives have a fitted effect of over 30% in size; also: potency is read from the fitted curve at half-maximal effect
Method in brief: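 Compounds in DMSO were pinned onto ERR cells that had been incubated for 6 h, and the plates were held at 37 C for 17.5 h. CellTiter-Fluor reagent was then added and fluorescence was measured after 30 min.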

[2] = target: Luciferin 4-monooxygenase (Photinus pyralis) (UniProt P08659); experiment: qHTS assay to identify small molecule inhibitors of firefly luciferase (AID 1224835); also: nearly all actives have a fitted effect of over 25% in size
Sequence of Luciferin 4-monooxygenase (Photinus pyralis) (P08659 whole entry, looked up): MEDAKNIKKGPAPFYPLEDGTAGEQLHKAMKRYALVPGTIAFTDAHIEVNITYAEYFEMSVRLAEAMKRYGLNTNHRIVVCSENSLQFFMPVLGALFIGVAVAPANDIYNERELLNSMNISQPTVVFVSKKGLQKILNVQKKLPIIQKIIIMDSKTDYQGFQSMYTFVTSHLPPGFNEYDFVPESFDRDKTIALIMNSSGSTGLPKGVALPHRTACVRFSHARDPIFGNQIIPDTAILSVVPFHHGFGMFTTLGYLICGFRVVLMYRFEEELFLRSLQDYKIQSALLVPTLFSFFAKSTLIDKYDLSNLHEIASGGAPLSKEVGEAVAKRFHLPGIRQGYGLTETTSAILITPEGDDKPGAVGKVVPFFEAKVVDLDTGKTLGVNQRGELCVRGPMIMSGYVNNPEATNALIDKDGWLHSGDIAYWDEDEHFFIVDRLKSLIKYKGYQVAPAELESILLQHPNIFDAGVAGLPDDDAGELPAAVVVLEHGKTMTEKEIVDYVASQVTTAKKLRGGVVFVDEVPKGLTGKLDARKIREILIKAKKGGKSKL
Method in brief: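 Biochemical qHTS: compounds run as interplate titrations against purified firefly enzyme, with D-luciferin and ATP each at its KM concentration. Light output recorded by CCD imaging.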

[3] = qHTS assay to identify small molecule antagonists of the constitutive androstane receptor (CAR) signaling pathway - cell viability counter screen (AID 1224837); also: nearly all actives have a fitted effect of over 45% in size; also: potency is read from the fitted curve at half-maximal effect
Method in brief: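 Cells are seeded, rested 4 hr at 37 C/5% CO2, dosed with compound (15-point series) and 50 nM CITCO, incubated a further 23 hr, and then CellTiter-Fluor reagent is added before fluorescence is read. The line is HepG2 with stable hCAR and CYP2B6-2.2kb.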

[4] = target: Nuclear receptor subfamily 1 group I member 3 (Homo sapiens) (UniProt Q14994); experiment: qHTS assay to identify small molecule antagonists of the constitutive androstane receptor (CAR) signaling pathway (AID 1224838);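 also: HepG2 cells stably expressing hCAR with CYP2B6 luciferase reporter stimulated by CITCO; nearly all actives have a fitted effect of over 40% in size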; also: potency is read from the fitted curve at half-maximal effect
Sequence of Nuclear receptor subfamily 1 group I member 3 (Homo sapiens) (Q14994 whole entry, looked up): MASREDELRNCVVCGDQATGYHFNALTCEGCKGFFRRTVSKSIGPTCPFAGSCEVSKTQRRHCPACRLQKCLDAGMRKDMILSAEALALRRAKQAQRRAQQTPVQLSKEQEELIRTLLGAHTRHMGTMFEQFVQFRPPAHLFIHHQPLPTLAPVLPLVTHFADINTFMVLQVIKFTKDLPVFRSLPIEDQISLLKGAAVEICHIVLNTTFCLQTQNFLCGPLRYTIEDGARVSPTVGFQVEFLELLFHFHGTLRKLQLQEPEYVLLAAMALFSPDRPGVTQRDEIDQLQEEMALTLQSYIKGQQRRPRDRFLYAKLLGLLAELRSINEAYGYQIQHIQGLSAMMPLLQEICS
Method in brief: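 Luminescence from a CYP2B6-2.2kb promoter reporter in hCAR-expressing HepG2 cells reflects CAR signaling. Cells received compounds at 15 concentrations and 50 nM CITCO (final), then incubated 24 h at 37 C/5% CO2.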

[5] = target: Nuclear receptor subfamily 1 group I member 3 (Homo sapiens) (UniProt Q14994); experiment: qHTS assay to identify small molecule agonists of the constitutive androstane receptor (CAR) signaling pathway (AID 1224839); also: nearly all actives have a fitted effect of over 15% in size; also: potency is read from the fitted curve at half-maximal effect;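 as to activation: HepG2 cells stably carrying human CAR and a CYP2B6 luciferase reporter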
Method in brief: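 Using human hepatoma HepG2 cells engineered with hCAR and a CYP2B6-2.2kb reporter, 15-concentration compound series were incubated 24 h alongside PK11195 at 0.75 uM final, with luminescence quantified afterwards.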

[6] = qHTS assay to identify small molecule antagonists of the estrogen related receptor signaling pathway with the pleiotropic PPARgamma coactivator (PGC) from Tox21 10K library - cell viability counter screen (AID 1224840; active = well fitted cell-killing curve with a large enough effect in the repeat runs, not every such curve was filed as active; also: nearly all actives have a fitted effect of over 40% in size; also: potency is read from the fitted curve at half-maximal effect)
Method in brief: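 Cell viability is measured by CellTiter-Fluor fluorescence in PGC/ERR cells that receive compounds after a 6-hour attachment period and are then incubated 17.5 hours at 37 C.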

[7] = qHTS assay to identify small molecule antagonists of the estrogen related receptor signaling pathway with the pleiotropic PPARgamma coactivator (PGC) from Tox21 10K library (AID 1224841; call rule not given here; also: actives are mostly falling curves and most rising ones were filed inactive; nearly all actives have a fitted effect of over 50% in size; also: potency is read from the fitted curve at half-maximal effect)
Method in brief: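 Cells stably carrying the PGC/ERR reporter, seeded at 2,000 per well, received pin-transferred compounds 6 h post-plating. Exposure lasted 18 h at 37 C. Signal: One-Glo luminescence.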

[8] = qHTS assay to identify small molecule agonists of the estrogen related receptor signaling pathway with the pleiotropic PPARgamma coactivator (PGC) from Tox21 10K library (AID 1224842); also: nearly all actives have a fitted effect of over 15% in size
Method in brief: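 PGC/ERR reporter cell line, 2,000 cells per well, incubated 6 h at 37 C before 23 nL compound in DMSO was added. After 18 h at 37 C, One-Glo luminescence read following 30 min at room temperature.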

[9] = target: Thyrotropin receptor (Homo sapiens) (UniProt P16473); experiment: qHTS assay to identify small molecule agonists of the thyroid stimulating hormone receptor (TSHR) signaling pathway (AID 1224843; calls by dose curve; also: nearly all actives have a fitted effect of over 45% in size)
Sequence of Thyrotropin receptor (Homo sapiens) (P16473 whole entry, looked up): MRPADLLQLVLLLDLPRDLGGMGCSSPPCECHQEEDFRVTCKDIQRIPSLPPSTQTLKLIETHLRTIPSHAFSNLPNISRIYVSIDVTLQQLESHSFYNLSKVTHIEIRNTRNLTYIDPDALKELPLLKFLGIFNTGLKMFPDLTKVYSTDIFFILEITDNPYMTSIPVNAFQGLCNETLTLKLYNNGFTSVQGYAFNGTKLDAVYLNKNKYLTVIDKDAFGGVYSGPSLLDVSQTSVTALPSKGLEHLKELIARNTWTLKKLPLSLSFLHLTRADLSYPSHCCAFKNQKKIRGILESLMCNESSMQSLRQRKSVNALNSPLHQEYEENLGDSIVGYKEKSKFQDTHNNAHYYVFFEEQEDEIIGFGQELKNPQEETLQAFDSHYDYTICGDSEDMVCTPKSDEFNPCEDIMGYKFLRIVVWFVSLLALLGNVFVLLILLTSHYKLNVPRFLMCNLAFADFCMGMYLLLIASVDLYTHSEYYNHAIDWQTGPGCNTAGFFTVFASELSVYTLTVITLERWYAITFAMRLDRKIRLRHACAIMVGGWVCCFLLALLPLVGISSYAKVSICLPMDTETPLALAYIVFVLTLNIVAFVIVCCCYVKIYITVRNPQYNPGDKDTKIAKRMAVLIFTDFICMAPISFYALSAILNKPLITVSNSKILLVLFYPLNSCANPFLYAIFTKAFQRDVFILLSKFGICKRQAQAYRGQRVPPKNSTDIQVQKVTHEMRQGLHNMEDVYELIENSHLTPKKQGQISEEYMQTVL
Method in brief: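 HEK293/TSHR, 800 cells/well; cpd 30 min RT; add cAMP-d2 + anti-cAMP-cryptate, 1 h RT; fluorescence read on plate reader. 15-pt titration, n=3.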

[10] = qHTS assay to identify small molecule agonists of the hypoxia (HIF-1) signaling pathway - cell viability counter screen (AID 1224844; calls by dose curve; also: nearly all actives have a fitted effect of over 50% in size; also: potency is read from the fitted curve at half-maximal effect)
Method in brief: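 Viability counter screen: HRE-bla ME-180 cells plated 5 hrs before compound addition, treated 17 hrs at 37C and 5% CO2, then CellTiter-Glo added after the FRET reporter read; luminescence after 30 min.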

[11] = qHTS assay to identify small molecule agonists of H2AX (AID 1224845; active = well fitted activation curve with a large enough effect in the signal ratio in the repeat runs, not every such curve was filed as active; the % refers to the signal ratio; also: potency is read from the fitted curve at half-maximal effect)
Method in brief: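 Wild-type CHO-K1 cells, plated overnight, exposed 3hr at 37C to 15 concentrations (0.76% DMSO final). Lysed, then HTRF anti-pH2AX (S139) cryptate and anti-H2AX-d2 antibodies, 24 hr room temperature; 665/620 nm emission read.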

[12] = qHTS assay to identify small molecule agonists of the hypoxia (HIF-1) signaling pathway (AID 1224846; active = well fitted activation curve with a large enough effect in the signal ratio in the repeat runs, not every such curve was filed as active; the % refers to the signal ratio)
Method in brief: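 Agonist mode reporter screen. ME-180 cells stably expressing bla under HRE control received test compounds in DMSO for 17 hrs (37C, 5% CO2), and beta-lactamase activity was then detected with the CCF4-AM FRET substrate.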

[13] = qHTS assay to identify small molecule agonists of H2AX - cell viability counter screen (AID 1224847; calls by dose curve; also: nearly all actives have a fitted effect of over 30% in size; also: potency is read from the fitted curve at half-maximal effect)
Method in brief: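 After overnight plating of 1000 CHO-K1 cells per well, a 15-concentration compound series was applied for 3 hr at 37C. Luminescence from CellTiter-Glo, read following 30 min at room temperature, reflected cell viability.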

[14] = qHTS assay to identify small molecule antagonists of the estrogen related receptor (ERR) signaling pathway from Tox21 library (AID 1224848); also: nearly all actives have a fitted effect of over 50% in size; also: potency is read from the fitted curve at half-maximal effect
Method in brief: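 Compounds dissolved in DMSO are pin-transferred onto ERR reporter cells (2,000 per well) that have settled for 6 h at 37 C. Plates then incubate 18 h at 37 C before ONE-Glo luciferase reagent and a luminescence read 30 min later.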

[15] = qHTS assay to identify small molecule agonists of the estrogen related receptor (ERR) signaling pathway from Tox21 library (AID 1224849; calls by dose curve; also: nearly all actives have a fitted effect of over 15% in size); conditions: ERR reporter cell line, ONE-Glo luciferase, 18 h
Method in brief: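 Quantitative HTS in agonist format: NTP ERR cell line, compounds transferred in DMSO after 6 h plating, 18 h incubation at 37 C, ONE-Glo luminescence endpoint.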

[16] = A CellTox Green Cytotoxicity Assay to monitor cytotoxicity in HEK293 cells - 0 hour (AID 1224869); also: nearly all actives have a fitted effect of over 50% in size
Method in brief: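 Dead-cell fluorescence measured kinetically: asymmetric cyanine dye, HEK293, 600 cells/well, 5 h settle, 23 nL cpd/DMSO, 37 C, reads 0–40 h every 8 h.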

[17] = qHTS RealTime-Glo MT Cell Viability Assay in HepG2 cells - 40 hour (AID 1224870); also: nearly all actives have a fitted effect of over 50% in size
Method in brief: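 HepG2 cells (600/well) mixed with RealTime-Glo MT reagent, settled 5 h at 37 C/5% CO2 before compound addition. Nonlytic NanoLuc luminescence from viable-cell prosubstrate reduction read repeatedly during 40 h treatment at 37 C.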

[18] = qHTS RealTime-Glo MT Cell Viability Assay in HepG2 cells - 24 hour (AID 1224867); also: nearly all actives have a fitted effect of over 50% in size
Method in brief: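 HepG2 cells (600/well) were dispensed with RealTime-Glo reagents, incubated 5 h at 37 °C, then treated with compounds in DMSO for up to 40 h. Nonlytic NanoLuc luminescence reflecting viable cells was read at each stated time point.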

[19] = qHTS assay to identify small molecule agonists of the constitutive androstane receptor (CAR) signaling pathway - cell viability counter screen (AID 1224836); also: nearly all actives have a fitted effect of over 45% in size
Method in brief: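 Multiplexed viability check: HepG2-CYP2B6-hCAR cells, 15-point compound dosing, 0.75 uM PK11195 final, 23 h at 37 C, CellTiter-Fluor fluorescence.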

[20] = qHTS RealTime-Glo MT Cell Viability Assay in HEK293 cells - 32 hour (AID 1224868)
Method in brief: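 HEK293 cells seeded with NanoLuc/prosubstrate reagent, rested 5 h at 37 C, then dosed and kept at 37 C up to 40 h. Nonlytic real-time luminescence from viable cells read at 0, 8, 16, 24, 32 and 40 h.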
% is scaled to controls: 0 for no effect and ±100 for the full control effect.

COc1ccc(COC(C)=O)cc1
inactive: Potency [1] | Potency [2] | Potency [3] | Potency [4] | Potency [5] | Potency [6] | Potency [7] | Potency [8] | Potency [9] | Potency [10] | Potency [11] | Potency [12] | Potency [13] | Potency [14] | activity change, positive = activation ([15]; at 92.4 µM (top of the series)) 0.212% and 1.93% | Potency [16] | Potency [17]

CC(C)(O)CCC(C)(C)O
inactive: Potency [1] | Potency [2] | Potency [3] | Potency [4] | Potency [5] | Potency [6] | Potency [7] | Potency [8] | Potency [9] | Potency [10] | Potency [11] | Potency [12] | Potency [14] | activity change, positive = activation ([15]; at 92.4 µM (top of the series)) -1.25% | Potency [18] | Potency [16] | Potency [17]

CCCCCC(=O)O[C@]1(C(C)=O)CC[C@H]2[C@@H]3CCC4=CC(=O)CC[C@]4(C)[C@H]3CC[C@@]21C
active: Potency [1] 48.2 µM and 29.8 µM | Potency [3] 48.2 µM | Potency [6] 54.1 µM | Potency [10] 38.6 µM | Potency [13] 31.6 µM | Potency [14] 24.2 µM and 7.5 µM
inactive: Potency [2] | Potency [4] | Potency [5] | Potency [7] | Potency [8] | Potency [11] | activity change, positive = activation ([15]; at 42.5 µM (top of the series)) -35.8% | activity change, positive = activation ([15]; at 92.4 µM (top of the series)) -61% | Potency [18] | Potency [16] | Potency [17]

c1ccc2n[nH]nc2c1
inactive: Potency [1] | Potency [2] | Potency [19] | Potency [3] | Potency [4] | Potency [5] | Potency [6] | Potency [9] | Potency [10] | Potency [11] | Potency [13] | Potency [20] | Potency [16] | Potency [17]

CC(N)=O
inactive: Potency [1] | Potency [2] | Potency [19] | Potency [3] | Potency [6] | Potency [9] | Potency [10] | Potency [11] | Potency [13] | Potency [18] | Potency [16] | Potency [17]

COc1nc(C)nc(Cl)c1NC1=NCCN1
inactive: Potency [1] | Potency [2] | Potency [19] | Potency [3] | Potency [6] | Potency [9] | Potency [10] | Potency [11] | Potency [18] | Potency [20] | Potency [16] | Potency [17]

NCCCCCC(=O)O
inactive: Potency [1] | Potency [2] | Potency [19] | Potency [3] | Potency [6] | Potency [9] | Potency [10] | Potency [11] | Potency [18] | Potency [16] | Potency [17]

Cc1cc(C(C)(C)C)c(O)c(C(C)(C)C)c1
inactive: Potency [1] | Potency [2] | Potency [19] | Potency [3] | Potency [4] | Potency [5] | Potency [6] | Potency [9] | Potency [11] | Potency [12] | Potency [20] | Potency [16] | Potency [17]

CCc1ccc(C(c2ccc(CC)cc2)C(Cl)Cl)cc1
inactive: Potency [1] | Potency [2] | Potency [19] | Potency [3] | Potency [4] | Potency [6] | Potency [10] | Potency [11] | Potency [12] | Potency [18] | Potency [16] | Potency [17]
active: Potency [5] 22 µM | Potency [13] 115 µM

O=C(O)CCc1ccccc1
inactive: Potency [1] | Potency [2] | Potency [3] | Potency [4] | Potency [5] | Potency [6] | Potency [7] | Potency [8] | Potency [9] | Potency [11] | Potency [12] | Potency [13] | Potency [14] | activity change, positive = activation ([15]; at 92.4 µM (top of the series)) 0.886% | Potency [18] | Potency [20] | Potency [16] | Potency [17]

CCCNC(C)C(=O)Nc1ccccc1C (stereo unspecified)
inactive: Potency [1] | Potency [2] | Potency [19] | Potency [3] | Potency [4] | Potency [5] | Potency [6] | Potency [9] | Potency [11] | Potency [13] | Potency [20] | Potency [16] | Potency [17]

BrC1CCC(Br)C(Br)CCC(Br)C(Br)CCC1Br (stereo unspecified)
inactive: Potency [2] | Potency [19] | Potency [3] | Potency [5] | Potency [8] | activity change, positive = activation ([15]; at 92.4 µM (top of the series)) -60.1% and -54.5% | Potency [16] | Potency [17]
active: Potency [1] 48.4 µM | Potency [4] 21.6 µM and 25.9 µM | Potency [7] 30.5 µM | Potency [11] 89.4 µM | Potency [13] 79.7 µM and 95.6 µM | Potency [14] 27.2 µM and 58 µM

NCCO
inactive: Potency [1] | Potency [2] | Potency [19] | Potency [3] | Potency [6] | Potency [9] | Potency [10] | Potency [11] | Potency [12] | Potency [13] | Potency [18] | Potency [20] | Potency [16] | Potency [17]
